Assay results: PubChem BioAssay (EPA / NIEHS)
The source made the active and inactive calls. How the source made its calls: active means hit-call score of the fitted dose curve at least 0.9, where 1 is the maximum; inactive means score below 0.9.

Legend:
[1] = ATG_CRE_CIS: Attagene CIS-FACTORIAL HepG2 Assay for human cAMP Responsive Element (CRE) binding protein 3 (AID 2282926); conditions: HepG2 CRE cis-reporter, Attagene multiplexed mRNA; actives raise or lower the signal
How it was run: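 Transfected HepG2 were treated for 24 hours, then RNA was extracted and reporter cDNA amplified with sequence-specific primers. Labelled fragments were separated by capillary electrophoresis, and the CRE signal was fitted bidirectionally with DMSO as baseline.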

[2] = target: CCAAT/enhancer-binding protein beta (Homo sapiens) (UniProt P17676); assay: ATG_C_EBP_CIS: Attagene CIS-FACTORIAL HepG2 Assay for human CCAAT/Enhancer Binding Protein (C/EBP) beta (AID 2282927); conditions: HepG2 Attagene cis-factorial transcription factor reporter; actives raise or lower the signal
How it was run: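 Endogenous transcription factor activity in human liver HepG2 cells is inferred from induction of a CEBPB-linked reporter mRNA. Exposure lasts 24 h; activity is fitted in both directions relative to DMSO.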

[3] = ATG_CMV_CIS: Attagene CIS-FACTORIAL HepG2 Assay for human CMV (Internal Marker) (AID 2282928); conditions: HepG2 CMV promoter reporter, transcription factor profiling; actives raise or lower the signal;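 further: endpoint acts as a background internal control marker rather than a target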
How it was run: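 Cell system: HepG2, transiently transfected multiple reporter units under cis promoters. Exposure: 24 h. Detection: RT-PCR, FAM labeling, HpaI digestion, capillary electrophoresis. Analysis: bidirectional, DMSO baseline.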

[4] = ATG_DR4_LXR_CIS: Attagene CIS-FACTORIAL HepG2 Assay for human Liver X Receptor (LXR), DR4 submotif (AID 2282929); conditions: HepG2 Attagene DR4 cis-reporter, mRNA transcription; actives raise or lower the signal
How it was run: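 Readout: reporter transcript fluorescence after RT-PCR and capillary electrophoresis, fitted bidirectionally against DMSO controls. Human HepG2 liver cells carried transiently transfected multiplexed reporter constructs; endogenous transcription factor activity measured 24 h post-dosing.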

[5] = target: Aryl hydrocarbon receptor (Homo sapiens) (UniProt P35869); assay: ATG_Ahr_CIS: Attagene CIS-FACTORIAL HepG2 Assay for human Aryl Hydrocarbon Receptor (Ahr) (AID 2282930); conditions: HepG2 AhR cis-factorial reporter transcription; actives raise or lower the signal
How it was run: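 Transient MRTU transfection of HepG2 → 24 h compound exposure → total RNA, oligo(dT) RT → PCR, 6-FAM extension, HpaI cut → CE fluorescence. DMSO = baseline; bidirectional curve fit.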

[6] = ATG_AP_1_CIS: Attagene CIS-FACTORIAL HepG2 Assay for human Activator Protein 1 (AP-1) (AID 2282931); conditions: HepG2 Attagene cis-factorial AP-1 reporter mRNA; actives raise or lower the signal
How it was run: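 Reporter transcripts were measured 24 h after dosing by RT-PCR and capillary electrophoresis of fluorescent fragments. Cells: HepG2 carrying transfected cis-regulated reporter constructs reading endogenous factor activity. Gain or loss fitted against DMSO.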

[7] = ATG_AP_2_CIS: Attagene CIS-FACTORIAL HepG2 Assay for human Activator Protein 2 (AP-2) (AID 2282932); conditions: HepG2 AP-2 cis-reporter, Attagene transcription factor profiling; actives raise or lower the signal
How it was run: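 HepG2, transient MRTU transfection, cis-regulated reporters; 24 h compound exposure; RNA isolated, RT-PCR, 6-FAM labelling, HpaI digest, CE fluorescence. DMSO = negative control/baseline, bidirectional fit.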

[8] = ATG_BRE_CIS: Attagene CIS-FACTORIAL HepG2 Assay for human Bone Morphogenetic Protein (BMP) Response Element (BRE) (AID 2282933); conditions: HepG2 BMP response element reporter, Attagene transcription factor profiling; actives raise or lower the signal
How it was run: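 A HepG2 multiplex reporter system measured inducible reporter mRNA 24 h post-dosing. Detection: RT-PCR, 6-FAM primer extension, HpaI digestion, capillary electrophoresis. Activity fitted bidirectionally relative to DMSO.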

[9] = target: Transcription factor E2F1 (Homo sapiens) (UniProt Q01094); assay: ATG_E2F_CIS: Attagene CIS-FACTORIAL HepG2 Assay for human E2F Transcription Factor 1 (AID 2282935); conditions: HepG2 Attagene cis-reporter, E2F reporter RNA transcripts; actives raise or lower the signal
How it was run: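 Cis-element reporter mRNA induction in transiently transfected HepG2, 24 h exposure. Activity fitted in both directions relative to DMSO negative control.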

[10] = ATG_E_Box_CIS: Attagene CIS-FACTORIAL HepG2 Assay for human Enhancer Box (E-box) (AID 2282936); conditions: HepG2 E-box cis-reporter transcription, actives raise or lower the signal
How it was run: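 Cells: HepG2 (human liver), transient MRTU transfection. Exposure 24 h. RNA → oligo(dT) RT → PCR → 6-FAM label → HpaI → CE. Activity fitted both directions relative to DMSO.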

[11] = ATG_M_61_CIS: Attagene CIS-FACTORIAL HepG2 Assay for M61 Transcription Factor (Internal Marker) (AID 2282937); conditions: HepG2 Attagene CIS-FACTORIAL M61 internal marker reporter; actives raise or lower the signal
How it was run: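 Readout: fluorescent reporter mRNA fragments resolved by capillary electrophoresis after RT-PCR. Transiently transfected human HepG2 cells carried MRTU constructs reporting endogenous TF activity; 24 h chemical exposure; gain or loss of signal fitted relative to DMSO.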

[12] = ATG_EGR_CIS: Attagene CIS-FACTORIAL HepG2 Assay for human Early Growth Response 1 (EGR1) (AID 2282938); conditions: HepG2 Attagene CIS-FACTORIAL EGR reporter mRNA; actives raise or lower the signal
How it was run: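 Read-out: fluorescent reporter-mRNA fragments resolved by capillary electrophoresis after RT-PCR, 24 h post-dose in transiently transfected HepG2. Endogenous transcription-factor activity reported via cis-element-regulated reporter units; gain or loss fitted relative to DMSO.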

[13] = ATG_M_19_CIS: Attagene CIS-FACTORIAL HepG2 Assay for M19 Transcription Factor (Internal Marker) (AID 2282939); conditions: HepG2 Attagene CIS-FACTORIAL M19 internal marker reporter; actives raise or lower the signal
How it was run: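 Chemical-treated HepG2 (24 h) with MRTU constructs; reporter transcripts detected by fluorescent RT-PCR fragment analysis on capillary electrophoresis. Internal background marker, DMSO as baseline.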

[14] = ATG_ERE_CIS: Attagene CIS-FACTORIAL HepG2 Assay for Estrogen Response Element (ERE) (AID 2282940); conditions: HepG2 ERE cis-reporter, Attagene RNA transcript; actives raise or lower the signal
How it was run: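 Human liver cells (HepG2) bearing transiently transfected, promoter-regulated reporter units were exposed 24 h. Reporter mRNA induction was detected by capillary electrophoresis of labelled RT-PCR products and fitted bidirectionally to DMSO.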

[15] = ATG_Ets_CIS: Attagene CIS-FACTORIAL HepG2 Assay for human Erythroblast Transformation Specific (ETS) (AID 2282941); conditions: HepG2 ETS cis-reporter transcription, actives raise or lower the signal
How it was run: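 After transient cis-reporter transfection, HepG2 cells receive test chemical for 24 h. Reporter mRNA levels, measured by RT-PCR and capillary electrophoresis fluorescence, are analysed bidirectionally relative to the DMSO baseline.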

[16] = target: Hepatocyte nuclear factor 3-beta (Homo sapiens) (UniProt Q9Y261); assay: ATG_FoxA2_CIS: Attagene CIS-FACTORIAL HepG2 Assay for human Forkhead box A2 (FOXA2) (AID 2282942); conditions: HepG2 cis-reporter transcription factor activity, 24 h; actives raise or lower the signal
How it was run: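 Readout: fluorescent reporter transcripts resolved by capillary electrophoresis after RT-PCR. Transiently transfected HepG2, 24 h compound exposure, endogenous TF activity at cis promoter elements. Gain or loss of signal fitted relative to DMSO.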

[17] = ATG_FoxO_CIS: Attagene CIS-FACTORIAL HepG2 Assay for human Forkhead box O (FoxO) (AID 2282943); conditions: HepG2 Attagene cis-reporter, FoxO element, mRNA; actives raise or lower the signal
How it was run: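 HepG2, transient MRTU transfection (cis element, endogenous TFs). Dose 24 h. TriZol RNA → oligo(dT) RT → PCR → 6-FAM primer extension → HpaI cut → CE. Gain/loss vs DMSO.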

[18] = ATG_GATA_CIS: Attagene CIS-FACTORIAL HepG2 Assay for human GATA Binding Protein (AID 2282944); conditions: HepG2 GATA cis-element reporter, Attagene multiplex mRNA; actives raise or lower the signal
How it was run: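 Transfected cis-reporter HepG2 cells were treated with chemicals for 24 hours. Total RNA was then converted to cDNA, amplified with reporter-specific primers and analysed by fluorescent capillary electrophoresis, using DMSO-treated wells as baseline.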

[19] = ATG_GLI_CIS: Attagene CIS-FACTORIAL HepG2 Assay for human Zinc Finger Protein GLI1 (AID 2282945); conditions: HepG2, Attagene cis-factorial reporter mRNA, GLI element; actives raise or lower the signal
How it was run: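 Bidirectional curve fits relative to DMSO, using reporter mRNA levels from RT-PCR plus capillary electrophoresis. Cells were HepG2 transiently carrying cis-regulated reporter constructs, harvested 24 h after dosing.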

[20] = target: Retinoic acid receptor alpha (Homo sapiens) (UniProt P10276); assay: ATG_DR5_RAR_CIS: Attagene CIS-FACTORIAL HepG2 Assay for human Retinoic Acid Receptor Alpha (RARE), DR5 submotif (AID 2282934); conditions: HepG2 Attagene cis-factorial RARE DR5 reporter, mRNA; actives raise or lower the signal;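 on AC50: reporter responds to endogenous RAR alpha beta and gamma in HepG2 not RARA alone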
How it was run: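 Transient MRTU transfection of HepG2; 24 h compound treatment; TriZol RNA, oligo(dT) RT, PCR, FAM labelling, capillary electrophoresis. Bidirectional fit vs DMSO. Endogenous TF activity at DR5 RARE.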

Measured: AC50

Hepatocyte nuclear factor 3-beta (Homo sapiens), sequence (Q9Y261 whole entry, looked up): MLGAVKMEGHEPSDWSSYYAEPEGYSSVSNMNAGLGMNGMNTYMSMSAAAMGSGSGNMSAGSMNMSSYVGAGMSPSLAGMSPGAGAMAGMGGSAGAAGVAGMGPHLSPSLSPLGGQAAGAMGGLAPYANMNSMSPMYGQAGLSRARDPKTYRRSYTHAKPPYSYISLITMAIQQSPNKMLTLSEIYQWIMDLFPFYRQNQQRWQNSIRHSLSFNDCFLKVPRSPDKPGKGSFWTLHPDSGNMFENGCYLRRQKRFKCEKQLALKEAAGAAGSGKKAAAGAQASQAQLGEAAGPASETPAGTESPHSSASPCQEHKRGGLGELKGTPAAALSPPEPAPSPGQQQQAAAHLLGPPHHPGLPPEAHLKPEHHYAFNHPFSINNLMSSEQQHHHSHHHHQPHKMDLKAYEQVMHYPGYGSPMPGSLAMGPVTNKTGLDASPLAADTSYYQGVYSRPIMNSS
Aryl hydrocarbon receptor (Homo sapiens), sequence (P35869 whole entry, looked up): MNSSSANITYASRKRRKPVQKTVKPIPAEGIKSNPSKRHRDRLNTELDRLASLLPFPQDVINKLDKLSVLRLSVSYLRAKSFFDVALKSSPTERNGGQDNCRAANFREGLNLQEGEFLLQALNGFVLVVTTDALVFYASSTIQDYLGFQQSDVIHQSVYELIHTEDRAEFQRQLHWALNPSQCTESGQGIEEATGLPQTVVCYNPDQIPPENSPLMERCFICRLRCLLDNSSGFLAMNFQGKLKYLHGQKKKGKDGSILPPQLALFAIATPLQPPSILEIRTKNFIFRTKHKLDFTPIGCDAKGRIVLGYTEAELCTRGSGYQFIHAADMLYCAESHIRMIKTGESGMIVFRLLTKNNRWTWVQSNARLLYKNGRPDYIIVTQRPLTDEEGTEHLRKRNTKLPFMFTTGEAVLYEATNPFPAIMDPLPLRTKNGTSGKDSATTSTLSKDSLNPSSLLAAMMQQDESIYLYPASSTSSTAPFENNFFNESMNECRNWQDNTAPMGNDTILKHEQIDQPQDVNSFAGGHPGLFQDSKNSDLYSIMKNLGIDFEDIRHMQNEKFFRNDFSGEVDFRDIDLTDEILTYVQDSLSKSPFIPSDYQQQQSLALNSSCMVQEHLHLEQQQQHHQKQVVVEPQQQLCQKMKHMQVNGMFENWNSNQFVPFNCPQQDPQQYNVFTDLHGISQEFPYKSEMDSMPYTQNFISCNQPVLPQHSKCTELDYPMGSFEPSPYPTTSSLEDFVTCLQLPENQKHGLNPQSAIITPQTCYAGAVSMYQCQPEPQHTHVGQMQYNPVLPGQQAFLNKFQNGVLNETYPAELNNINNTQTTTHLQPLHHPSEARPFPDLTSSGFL
Retinoic acid receptor alpha (Homo sapiens), sequence (P10276 whole entry, looked up): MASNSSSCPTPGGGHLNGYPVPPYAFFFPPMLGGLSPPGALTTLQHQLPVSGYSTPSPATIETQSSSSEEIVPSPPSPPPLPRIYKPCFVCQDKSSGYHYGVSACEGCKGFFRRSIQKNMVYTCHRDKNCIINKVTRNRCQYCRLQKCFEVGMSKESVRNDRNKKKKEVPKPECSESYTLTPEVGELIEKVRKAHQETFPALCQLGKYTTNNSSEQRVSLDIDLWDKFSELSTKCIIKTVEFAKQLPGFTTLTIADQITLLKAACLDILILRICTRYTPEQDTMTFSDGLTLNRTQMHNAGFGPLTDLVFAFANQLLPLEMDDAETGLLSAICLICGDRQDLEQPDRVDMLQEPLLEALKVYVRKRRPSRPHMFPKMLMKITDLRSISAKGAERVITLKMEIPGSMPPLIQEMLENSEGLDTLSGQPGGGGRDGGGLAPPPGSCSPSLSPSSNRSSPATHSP
CCAAT/enhancer-binding protein beta (Homo sapiens), sequence (P17676 whole entry, looked up): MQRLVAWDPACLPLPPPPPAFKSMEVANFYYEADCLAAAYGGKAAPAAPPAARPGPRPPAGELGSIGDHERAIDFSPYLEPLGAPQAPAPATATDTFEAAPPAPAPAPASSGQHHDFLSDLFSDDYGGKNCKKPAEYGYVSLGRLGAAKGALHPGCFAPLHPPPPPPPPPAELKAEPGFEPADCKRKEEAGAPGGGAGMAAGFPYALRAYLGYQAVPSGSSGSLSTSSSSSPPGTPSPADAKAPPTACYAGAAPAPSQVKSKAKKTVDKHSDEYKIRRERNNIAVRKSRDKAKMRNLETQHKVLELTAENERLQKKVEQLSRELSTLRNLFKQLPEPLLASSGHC
Transcription factor E2F1 (Homo sapiens), sequence (Q01094 whole entry, looked up): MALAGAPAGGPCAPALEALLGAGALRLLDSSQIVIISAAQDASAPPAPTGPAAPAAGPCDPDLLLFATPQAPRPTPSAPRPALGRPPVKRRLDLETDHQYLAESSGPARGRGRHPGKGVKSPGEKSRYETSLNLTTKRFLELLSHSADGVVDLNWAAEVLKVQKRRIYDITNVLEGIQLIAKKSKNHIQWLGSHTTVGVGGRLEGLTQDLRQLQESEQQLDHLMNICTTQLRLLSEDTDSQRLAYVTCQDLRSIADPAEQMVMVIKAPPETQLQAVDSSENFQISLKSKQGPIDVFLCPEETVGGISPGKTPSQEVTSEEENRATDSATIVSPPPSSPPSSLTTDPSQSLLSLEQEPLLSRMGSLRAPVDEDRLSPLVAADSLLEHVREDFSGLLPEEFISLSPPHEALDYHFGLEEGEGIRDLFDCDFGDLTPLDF

COP(=O)(OC)SCn1c(=O)oc2cc(Cl)cnc21
active: [1] 18.1 µM | [4] 10.4 µM
not listed: [20]
inactive: all other assays above

COP(=O)(OC)OC(Br)C(Cl)(Cl)Br (stereo not drawn)
inactive: all assays above

O=c1ccc(=O)[nH][nH]1
not listed: [9] | [14] | [20]
inactive: all other assays above

CCOP(=S)(OCC)OC(Cl)C(Cl)(Cl)Cl (stereo not drawn)
active: [1] 25.3 µM | [2] 30.3 µM | [3] 71.1 µM
not listed: [9] | [14]
inactive: all other assays above

CC(COc1ccc(Oc2ccccc2)cc1)Oc1ccccn1 (stereo not drawn)
active: [2] 13.4 µM | [6] 19.1 µM | [12] 13.2 µM
not listed: [9] | [14]
inactive: all other assays above

C#CCC1=C(C)C(OC(=O)C2C(C=C(C)C)C2(C)C)CC1=O (stereo not drawn)
inactive: [3] | [11] | [13] | [15] | [16]
active: [1] 27.1 µM | [2] 21.7 µM | [4] 50 µM | [5] 78.6 µM | [6] 37.1 µM | [7] 74.9 µM | [8] 9.01 µM | [20] 9.92 µM | [10] 78.6 µM | [12] 50 µM | [17] 90.3 µM | [18] 77.1 µM | [19] 73.2 µM

CC[C@H](C)[C@H]1O[C@]2(C=C[C@@H]1C)C[C@@H]1C[C@@H](C/C=C(\C)[C@@H](O[C@H]3C[C@H](OC)[C@@H](O[C@H]4C[C@H](OC)[C@@H](NC)[C@H](C)O4)[C@H](C)O3)[C@@H](C)/C=C/C=C3\CO[C@@H]4[C@H](O)C(C)=C[C@@H](C(=O)O1)[C@]34O)O2
not listed: [9] | [20]
inactive: all other assays above
